Assay results published in PubChem BioAssay AID1159580 (chemical genetic matrix, 2015).
The campaign covered roughly 5,500 compounds. About 2,000 (36%) were called active. Inconclusive results (about 18%) are left out. Cut-off read from the data, not from the text of the source: active = normalized growth mostly below about 0.91 (no sharp cut-off); inconclusive = no clear call, values can overlap the other calls; inactive = mostly above about 0.92. The list shows a part of the results.

Test: chemical genetic growth profiling, strain panel (AID 1159580);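 note: tested at 20 µM; growth read once vehicle control cultures reached saturation at 30 °C; 1 = growth at the plate median or of vehicle wells; lower values mean less growth of the strain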
Conditions: S. cerevisiae deletion strains, growth OD
[1] = locus YAL013W, strain DEP1, hits give low values
[2] = locus YBR229C, strain ROT2, hits give low values
[3] = locus YDL101C, strain DUN1, hits give low values
[4] = locus YDL134C, strain PPH21, hits give low values
[5] = locus YDR150W, strain NUM1, hits give low values
[6] = locus YEL061C, strain CIN8, hits give low values
[7] = locus YGR078C, strain PAC10, hits give low values
[8] = locus YGR229C, strain SMI1, hits give low values
[9] = locus YHR030C, strain SLT2, hits give low values
[10] = locus YHR087W, strain rtc3, hits give low values
[11] = locus YJR043C, strain POL32, hits give low values
[12] = locus YJR075W, strain HOC1, hits give low values
[13] = locus YLR039C, strain RIC1, hits give low values
[14] = locus YLR058C, strain SHM2 (second series), hits give low values
[15] = locus YLR085C, strain ARP6, hits give low values
[16] = locus YLR262C, strain YPT6, hits give low values
[17] = locus YML094W, strain GIM5, hits give low values
[18] = locus YMR219W, strain ESC1, hits give low values
[19] = locus YMR263W, strain SAP30, hits give low values
[20] = locus YNL153C, strain GIM3, hits give low values
[21] = locus YNL298W, strain CLA4 (second series), hits give low values
[22] = locus YNL322C, strain KRE1, hits give low values
[23] = locus YNR030W, strain Alg12, hits give low values
[24] = locus YPL055C, strain LGE1, hits give low values
[25] = locus YPL241C, strain CIN2, hits give low values
[26] = locus YPR135W, strain CTF4, hits give low values

Measured: normalized growth

COc1ccc(/C(C#N)=C/c2ccc(OC)c(OC)c2)cc1
active: [9] 0.548 | [13] 0.717 | [15] 0.768 | [16] 0.741
inactive: [1] 0.953 | [2] 0.98 | [3] 0.985 | [4] 0.949 | [5] 0.951 | [6] 0.961 | [7] 0.968 | [8] 0.972 | [10] 0.962 | locus YJL187C, strain SWE1, hits give low values 1 | [11] 0.964 | [12] 0.95 | [14] 0.998 | [17] 0.933 | [18] 0.998 | [19] 0.953 | [20] 0.969 | [21] 0.936 | [22] 0.994 | [23] 0.925 | [24] 0.9 | [25] 0.933 | [26] 0.698

COc1ccc(/C=N\NC(=O)CC#N)cc1OC
inactive: [1] 1 | [2] 1 | [3] 1.04 | [4] 0.999 | [5] 1.04 | [6] 0.985 | [7] 0.998 | [8] 1 | [9] 1.05 | [10] 0.996 | [11] 1.01 | [12] 1.01 | locus YKL190W, strain CNB1, hits give low values 1 | [13] 1 | [14] 1.04 | [15] 0.957 | [16] 1.01 | [17] 0.998 | [18] 0.997 | [19] 1.04 | locus YNL128W, strain TEP1, hits give low values 1.01 | [20] 1.03 | [21] 1.02 | [22] 1 | [23] 0.998 | [24] 1.15 | [25] 1.01 | [26] 1.29

O=C(OCc1ccc(Oc2ccc(Cl)cc2Cl)c([N+](=O)[O-])c1)c1ccc([N+](=O)[O-])o1
inactive: locus YAR019C, strain CDC15, hits give low values 0.98 | locus YBL105C, strain PKC1, hits give low values 0.975 | locus YBR135W, strain CKS1, hits give low values 0.981 | locus YBR136W, strain MEC1, hits give low values 0.961 | locus YBR160W, strain CDC28, hits give low values 0.97 | locus YDL017W, strain CDC7, hits give low values 0.979 | locus YDL028C, strain MPS1, hits give low values 0.958 | [3] 0.98 | locus YDL108W, strain KIN28, hits give low values 0.969 | locus YDL132W, strain cdc53, hits give low values 0.974 | locus YDL214C, strain PRR2, hits give low values 1.01 | locus YDR052C, strain DBF4, hits give low values 0.99 | locus YDR054C, strain cdc34, hits give low values 0.968 | locus YDR226W, strain ADK1, hits give low values 0.97 | locus YDR477W, strain SNF1, hits give low values 0.971 | locus YER123W, strain YCK3, hits give low values 0.987 | locus YER133W, strain GLC7, hits give low values 0.995 | locus YFL009W, strain cdc4, hits give low values 0.956 | locus YFL029C, strain CAK1, hits give low values 0.978 | locus YFR003C, strain YPI1, hits give low values 0.985 | locus YFR019W, strain FAB1, hits give low values 0.99 | locus YFR028C, strain CDC14, hits give low values 0.969 | locus YGR040W, strain KSS1, hits give low values 0.977 | locus YGR052W, strain FMP48, hits give low values 1.07 | locus YGR092W, strain DBF2, hits give low values 0.957 | [9] 0.916 | locus YHR079C, strain IRE1, hits give low values 0.997 | locus YHR082C, strain KSP1, hits give low values 1.04 | locus YHR205W, strain SCH9, hits give low values 0.93 | locus YIL147C, strain SLN1, hits give low values 0.977 | locus YJL095W, strain BCK1, hits give low values 0.993 | locus YJL128C, strain PBS2, hits give low values 0.896 | locus YJL157C, strain FAR1, hits give low values 0.987 | locus YJR016C, strain ILV3, hits give low values 0.982 | locus YJR066W, strain TOR1 (second series), hits give low values 0.971 | locus YJR066W, strain TOR1, hits give low values 0.972 | locus YKL048C, strain ELM1, hits give low values 0.991 | locus YKL067W, strain YNK1, hits give low values 1 | locus YKL101W, strain HSL1, hits give low values 0.983 | locus YKL193C, strain SDS22, hits give low values 0.986 | locus YKL203C, strain TOR2, hits give low values 1.07 | locus YLR113W, strain HOG1, hits give low values 0.999 | locus YLR133W, strain CKI1, hits give low values 0.985 | locus YLR403W, strain SFP1, hits give low values 0.962 | locus YML070W, strain DAK1, hits give low values 1 | locus YMR001C, strain CDC5, hits give low values 0.97 | locus YMR205C, strain PFK2 (second series), hits give low values 1.01 | locus YMR277W, strain FCP1, hits give low values 0.966 | locus YNL006W, strain LST8, hits give low values 0.986 | locus YNL020C, strain ARK1, hits give low values 0.996 | locus YNL161W, strain CBK1, hits give low values 0.987 | locus YNL183C, strain NPR1, hits give low values 1.07 | locus YNL207W, strain RIO2, hits give low values 0.982 | locus YNL222W, strain SSU72, hits give low values 0.976 | locus YNL307C, strain MCK1 (second series), hits give low values 0.987 | locus YOL078W, strain AVO1, hits give low values 0.985 | locus YOL136C, strain PFK27, hits give low values 1 | locus YOR061W, strain CKA2, hits give low values 0.975 | locus YOR119C, strain RIO1, hits give low values 1.03 | locus YOR231W, strain MKK1, hits give low values 0.957 | locus YOR329C, strain SCD5, hits give low values 0.982 | locus YPL031C, strain PHO85, hits give low values 0.974 | locus YPL153C, strain RAD53, hits give low values 0.976 | locus YPL204W, strain HRR25, hits give low values 0.983 | locus YPL209C, strain IPL1, hits give low values 0.983 | locus YPL256C, strain CLN2, hits give low values 0.993 | locus YPR025C, strain CCL1, hits give low values 0.979 | locus YPR106W, strain ISR1, hits give low values 0.972 | locus YPR111W, strain DBF20, hits give low values 0.958 | strain NNK1, hits give low values 0.983 | strain TSCII, hits give low values 0.968
